This is part of a sample that, as a whole, favours compounds with a hit. Of some 83,000 tested, about 20% had one in any assay.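 Interpretation: 100, growth as untreated; towards 0, rising growth inhibition; 0, no net growth; 0 to -100, cell death. Compounds scoring below 10 were considered active.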 Active and inactive are the calls of the source.

For the assay, the system named is HL-60(TB) leukemia. Kind of assay: NCI-60 one-dose screen, 48 h (100 = growth as untreated, 0 = no growth, -100 = all killed). The conditions noted are these: 10 µM unless noted.
On to `CCCCCCCCCCCCCCC(C(=O)OCC)C(=O)OCC`, for which the growth is 104% (inactive).
Under `C=CCCCC(=O)CCC(=O)OCC1O[C@@H](O[C@@H]2C(O)[C@@H](OC(C)=O)C(C)O[C@H]2O[C@H](CC=C)CCCCC)C(O)[C@@H](OC(=O)/C(C)=C/C)[C@@H]1OC(=O)/C=C/c1ccccc1` (stereo not given in full) stands 8.45% (active).
The result for `CN1CCN(CCCCCN=c2cc3c(=O)n(CCCCCN4CCN(C)CC4)c(=O)c4c(NCCCCCN5CCN(C)CC5)cc5c(O)n(CCCCCN6CCN(C)CC6)c(=O)c2c5c4-3)CC1` reads 51.5% (inactive); that for `COc1ccc(CCn2cncc2-c2c[nH]c3ccccc23)cc1`, 93.5% (inactive).
`N=c1ccc2nc3ccc(N)cc3sc-2c1`: the growth was 0.816% (active).
The result for `CC(C)OC(=O)OCOP(=O)(OCOC(=O)OC(C)C)C1CCCN(O)C1=O` (stereo not given) reads 6.5% (active); that for `Cl/C(=N\Nc1ccccc1)c1ccccc1`, 101% (inactive).
The result for `O=S(=O)(NCCNc1cc(-c2cn(-c3ccccc3)nc2-c2cccc(O)c2)ccn1)c1ccc(F)cc1` reads 6.88% (active); that for `CCNC(=O)N1CCc2c(Br)c3c(c(OC)c2C1Cc1ccc(OC)cc1)OCO3` (stereo not given), 7.48% (active).
Under `COc1cc(C(=O)c2cnc(-c3ccc4cc[nH]c4c3)[nH]2)cc(OC)c1OC` stands -1.01% (active).
In the case of `CN(C)c1cc(NN=C(c2ccc(O)cc2)c2ccc(O)cc2)c([N+](=O)[O-])cc1[N+](=O)[O-]`, the growth was 127% (inactive).
Under `Nc1ccc2c(c1)Cc1cc(Cl)c(Cl)cc1-2` stands 53.4% (inactive); under `CC(C)=CCCC(C)c1ccc(C)c2c1OCN(CC1CCNCC1)C2` (stereo not given), 13.8% (inactive).
The result for `O=C(NCCCO)c1cc(Cl)ccc1O` reads -13.5% (active).
Under `COc1cc(Nc2ncccc2C(=O)Nc2nc3ccc(F)cc3s2)cc(OC)c1OC` stands 136% (inactive).
As to `Cc1ccc(-c2nc(N3CCN(C(=O)c4ccc(OC(F)(F)F)cc4)CC3)c3ccccc3n2)cc1`, the growth is 97.5% (inactive).
The result for `CC(C)(C)OC(=O)N1CCC(O)[C@@H](O[Si](c2ccccc2)(c2ccccc2)C(C)(C)C)[C@H]1/C=C/c1ccccc1` (stereo not given in full) reads 55.9% (inactive); that for `Cc1ccc(C2CC(c3cccc(Nc4ccncc4)c3)=NN2c2cc(Cl)cc(Cl)c2)cc1` (stereo not given), 14.8% (inactive).
Consider `Cc1ccc(/C=C/C(=O)Nc2ncc(Cc3ccc(F)cc3)s2)o1`, for which the growth was 2.75% (active).
Under `COc1cccc(-c2nc(SCC(=O)Nc3ccc(C(=O)/C=C/c4ccc(OC)c(OC)c4)cc3)[nH]c(=O)c2C#N)c1` stands 98.2% (inactive).
The result for `N=c1c(S(=O)(=O)c2ccccc2)cc2c(=O)n3ccccc3nc2n1C1CCCC1` reads 104% (inactive).
The result for `C[C@@H]1C[C@H]2C(=O)O[C@@H](C)[C@H](NC(=O)[C@H](Cc3cc(F)cc(F)c3)NC(=O)Nc3ccc(C4CC4)cc3F)C(=O)N3CCC[C@H]3C(=O)N3CCCC[C@H]3C(=O)N[C@@H](C)C(=O)N2C1` reads 20.9% (inactive); that for `COc1ccc(-c2cnnc3c(-c4cccc(C(F)(F)F)c4)cnn23)cc1`, 60.2% (inactive).
With `COc1ccc(-c2cc(-c3ccc(Cl)cc3)nc(NCCCCNc3ccnc4cc(Cl)ccc34)n2)cc1`, the growth was 16.7% (inactive).
Turning to `Cn1cc(-c2nonc2-c2cn(C)c3ccc(F)cc23)c2cc(F)ccc21`, the growth was 17.3% (inactive).
Under `COc1ccc(Nc2ncc(Br)c(NCCCNC(=O)C3CCCC3)n2)cc1` stands 17% (inactive).
For `COc1cc(C2CC(=O)c3ccccc3N2)cc(OC)c1OC` (stereo not given), the growth is 98.8% (inactive).
The result for `O=C1C=C[C@H](O)[C@@]2(CO)O[C@@H]12` reads -24.4% (active); that for `COC(=O)CCC1=C(C)/C(=C/c2[nH]c(-c3ccc[nH]3)cc2OC)N=C1C`, -23.3% (active).
Regarding `CC(=O)Nc1ccccc1-c1n[nH]c(=O)[nH]c1=O`, the growth was 109% (inactive).
The result for `NCCN1CCNCC1` reads 97.6% (inactive); that for `COc1cc2c3c(n(CCCCNCCCn4c5c(c6cc(OC)c(OC)cc6c4=O)C(=O)c4cc6c(cc4-5)OCO6)c(=O)c2cc1OC)-c1cc2c(cc1C3=O)OCO2`, 93.7% (inactive).
Consider `COc1ccc(C[n+]2c3ccccc3n3c4ccc(N)cc4ccc32)c(OC)c1OC`, for which the growth was -6.46% (active).
Under `CCOC(=O)C(Nc1ccccc1)C(=O)OCC` stands 101% (inactive); under `COc1ccc(-c2nn(-c3cccc(NC(=O)c4cccc(C(F)(F)F)c4)c3)cc2-c2ccncc2)cc1Cl`, 4.23% (active).
Under `CSc1nc2sc3cc(Cl)c(Cl)cc3n2c(=N)c1C#N` stands 110% (inactive); under `Cn1cnc2c(F)c(Nc3ccc(Br)cc3Cl)c(C(=O)NOCCO)cc21`, 24.5% (inactive).
The result for `CCCCCCCCCCCCCCCCCc1nccn1CCO` reads 64.4% (inactive); that for `O=C(O)c1cc([N+](=O)[O-])ccc1Cl`, 104% (inactive).
As for `c1ccc(-c2n(Cc3ccc4ccccc4c3)c3ccccc3[n+]2Cc2ccc3ccccc3c2)cc1`, the growth was -49.3% (active).

For the origin of these results see PubChem BioAssay (NCI).
